Consider 40 compounds from PubChem BioAssay (NCATS).

Where “and” joins values, the source holds several entries; their conditions need not be identical. Equal entries are not always repeated. Records with an inconclusive call do not appear. Calls of active or inactive are those of the source. Calls come from the whole dose curve; as a rule, active = well fitted inhibition curve with a large enough effect; inconclusive = small, poorly fitted or top-dose-only effect; inactive = no such curve, though single readings can be large or run the other way.

The nature of this assay: Primary qHTS for inhibitors of nuclear receptor binding SET domain protein 2 (NSD2) in an RCH-ACV wild type WT cells (2C) (AID 1645877). Note: nearly all actives have a fitted effect of over 70% in size. The note with it: RCH-ACV (leukaemia line) NSD2 WT (2C) viability, CellTiter-Glo, 72 h; series mostly up to 44.9 µM. From the text: Assay Provider: Jonathan D. Licht, MD
University of Florida College of Medicine, Gainesville, FL
Mutations in epigenetic regulators are common in relapsed pediatric acute lymphoblastic leukemia (ALL). Here, we uncovered the mechanism underlying the relapse of ALL driven by an activating mutation of the NSD2 histone methyltransferase (p.E1099K). […] Correction of this mutation restored glucocorticoid sensitivity. The transcriptional response to glucocorticoids was blocked in NSD2 mutant cells due to depressed glucocorticoid receptor (GR) levels and the failure of glucocorticoids to autoactivate GR expression. […] Pre-treatment of NSD2 p.E1099K cell lines and PDX samples with PRC2 inhibitors reversed glucocorticoid resistance in vitro and in vivo.
High-throughput drug screening of isogenic RCH-ACV cell lines was performed at the National Center for Advancing Translational Science (NCATS), National Institutes of Health as previously described (1). Briefly, isogenic RCH-ACV NSD2 p.E1099K mutant (9B) and WT cells (2C) were plated at 500 cells/well in a 1536-well plate with a 72-hour incubation with compounds prior to addition of CellTiter-Glo to assess cell viability. NCATS libraries screened include: NPC, MIPE 5.0, Kinase and NPACT. To determine compound activity in the qHTS assay, the concentration-response data for each sample was plotted and modeled by a four-parameter logistic fit yielding IC50 and efficacy (maximal response) values. The area under the curve (AUC) of the dose-response curve ensures both efficacy (magnitude of cell killing) and potency (concentration that elicits cell killing) are accounted for in the analysis of activity.
1. Tobie D Lee, Olivia W Lee, Kyle R Brimacombe, Lu Chen, Rajarshi Guha, Sabrina Lusvarghi, Bethilehem G Tebase, Carleen Klumpp-Thomas, Robert W Robey, Suresh V Ambudkar, Min Shen, Michael M Gottesman, Matthew D Hall. A High-Throughput Screen of a Library of Therapeutics Identifies Cytotoxic Substrates of P-glycoprotein. Mol Pharmacol. 2019, Nov;96(5):629-640.
(In general: qHTS replaces the single test concentration by a dilution series.)
Consider `CC(=O)Nc1nc(C)c(-c2ccc(Cl)c(S(=O)(=O)NCCO)c2)s1`, for which the Potency was 1.32 µM (active).
With `COc1cc2c(NC3CCN(C(C)C)CC3)nc(C3CCCCC3)nc2cc1OCCCN1CCCC1` the figure was 11.5 µM (active) and 6.61 µM (active); with `CC(=O)OCCN1C(=O)c2c(C)nc3ccc(S(=O)(=O)N4CCOCC4)cc3c2C1=O`, “inactive”; with `COC(=O)c1ccc2c(C(=Nc3ccc(N(C)C(=O)CN4CCN(C)CC4)cc3)c3ccccc3)c(O)[nH]c2c1`, 2.3 µM (active) and 3.32 µM (active).
In the case of `CC(C)c1ccc(Cn2ccc3c4c(N)nc(NC5CC5)nc4ccc32)cc1` it was 0.417 µM (active); in that of `O=C(O)c1ccc2c(c1)nc(Nc1cccc(Cl)c1)c1ccncc12`, 3.65 µM (active); in that of `C[C@]12CC[C@H](O)CC1=CCC1C2CC[C@]2(C)C(n3cnc4ccccc43)=CCC12` (stereo not given in full), “inactive”.
With `CN1CCC(CNc2ccc3ncc(-c4cccc(OC(F)(F)F)c4)n3n2)CC1` the figure was 2.05 µM (active) and 3.32 µM (active); with `CCn1cc(-c2ccnc3[nH]c(-c4cccc(CN(C)C)c4)cc23)c(-c2ccc(NC(=O)N(C)C)cc2)n1`, 36.6 nM (active) and 37.2 nM (active); with `Nc1ccccc1NC(=O)c1ccc(CNc2nccc(-c3cccnc3)n2)cc1`, 205 nM (active) and 590 nM (active).
In the case of `O=C(CCCCCCNC(=O)c1cnc(N(c2ccccc2)c2ccccc2)nc1)NO`, the Potency was 365 nM (active) and 2.09 µM (active).
In the case of `C[C@@H](Oc1cc(-c2cnn(C3CCNCC3)c2)cnc1N)c1c(Cl)ccc(F)c1Cl` it was 1.15 µM (active) and 1.29 µM (active) and 1.05 µM (active); in that of `O=C(O)C1(Cc2cccc(Nc3nccs3)n2)CCC(Oc2cccc(Cl)c2F)CC1` (stereo not given), 2.58 µM (active) and 3.72 µM (active); in that of `Nc1ncnc2c1c(-c1cccc(OCc3ccccc3)c1)cn2C1CC(CN2CCCC2)C1` (stereo not given), 10.5 µM (active).
In the case of `Cc1cc(N2CCOCC2)cc2[nH]c(-c3c(NC[C@@H](O)c4cccc(Cl)c4)cc[nH]c3=O)nc12` it was 2.35 µM (active).
Regarding `CNC(=O)c1ccccc1Nc1nc(Nc2ccc(N3CCOCC3)cc2OC)ncc1Cl`, the Potency is 649 nM (active) and 1.05 µM (active).
For the compound `Cc1c(NC(=O)OC[C@@H]2COCCN2)cn2ncnc(Nc3ccc4c(cnn4Cc4cccc(F)c4)c3)c12`, the Potency was 14.8 µM (active).
With `Clc1cccc(-c2nnnn2Cc2cccnc2)c1Cl` the entry was “inactive”; with `Cc1nc(N)ncc1-c1nc(N2CCOCC2)c2sc(C(C)(C)O)cc2n1`, 115 nM (active) and 468 nM (active); with `COc1cc2c(Oc3ccc(-c4cnc(Nc5ccc(F)cc5)n(C)c4=O)cc3F)ccnc2cc1OCCCN1CCOCC1`, 4.59 µM (active) and 2.09 µM (active).
In the case of `Cn1c(CNc2ccc(C(=N)N)cc2)nc2cc(C(=O)N(CCC(=O)O)c3ccccn3)ccc21` it was “inactive”; in that of `COc1c(N2C[C@@H]3CCCN[C@H]3C2)c(F)cc2c(=O)c(C(=O)O)cn(C3CC3)c12`, “inactive”.
`CCCn1c(=O)c2[nH]c(-c3cnn(Cc4cccc(C(F)(F)F)c4)c3)nc2n(CC)c1=O`: the Potency result was “inactive”.
In the case of `CC(C)C[C@H](NC(=O)CNC(=O)c1cc(Cl)ccc1Cl)B(O)O` it was 0.0934 µM (active).
On to `CN1CCN(c2cc(C(=O)Nc3ccc4c(c3)-c3c(c(C(N)=O)nn3-c3ccc(F)cc3)CC4)c(Cl)cn2)CC1`, for which the Potency was 8.33 µM (active).
With `Cc1ccc(-c2ncn(-c3ccc(Nc4nccc(-c5cccc(N6CCOCC6)c5)n4)cc3)n2)cn1` the figure was 0.662 µM (active).
With `COc1cc2c(cc1-c1c(C)noc1C)ncc1[nH]c(=O)n([C@H](C)c3ccccn3)c12` the figure was 0.468 µM (active); with `COc1cc(C(C)C)c2c(c1)S(=O)(=O)N(COc1cc(=O)n3cccc(OCCN4CCCCC4)c3n1)C2=O`, 10.5 µM (active).
In the case of `O=C(Nc1cn[nH]c1-c1nc2ccc(CN3CCOCC3)cc2[nH]1)NC1CC1` it was 64.9 nM (active) and 58 nM (active) and 59 nM (active); in that of `CCc1cc2c(cc1N1CCC(N3CCOCC3)CC1)C(C)(C)c1[nH]c3cc(C#N)ccc3c1C2=O`, 1.42 µM (active).
As to `CNc1nccc(-c2cccnc2Oc2cc(C(=O)Nc3cccc(C(F)(F)F)c3)ccc2C)n1`, the Potency is 4.09 µM (active).
With `CC(C)(C)c1cnc(CSc2cnc(NC(=O)C3CCNCC3)s2)o1` the figure was 0.148 µM (active); with `CNC(=O)c1nn(C)c2c1C(C)(C)Cc1cnc(Nc3ccc(N4CCN(C)CC4)cc3)nc1-2`, 409 nM (active) and 417 nM (active); with `C[C@]1(CO)CN(c2cc(C(=O)Nc3ccc4c(c3)-c3c(c(C(N)=O)nn3-c3ccc(F)cc3)CC4)c(Cl)cn2)C[C@@]1(C)CO`, 3.25 µM (active).
With `CC[C@@]1(O)C(=O)OCc2c1cc1n(c2=O)Cc2cc3cc(O)ccc3nc2-1` the figure was 0.0118 µM (active).
For `Cc1cc(Nc2ncnc3ccc(-c4ccc(CNCCS(C)(=O)=O)o4)cc23)ccc1Oc1ccn2ncnc2c1`, the Potency is 10.3 µM (active) and 14.8 µM (active).
In the case of `Cc1cn2cc(C(=O)N(C)CCO)cc(N[C@@H]3CCOc4cccc(C)c43)c2n1` it was “inactive”; in that of `Cc1ccc(C(=O)Nc2cccc(C(F)(F)F)c2)cc1-c1ccc2nc(NCCN3CCOCC3)ncc2c1`, 1.83 µM (active) and 4.17 µM (active).
With `CS(=O)(=O)c1ccc(-c2cnc(N)c(C(=O)Nc3ccccc3)n2)cc1` the figure was 2.63 µM (active).
With `Cc1cc(Nc2cc(N3CCN(C)CC3)nc(Sc3ccc(NC(=O)C4CC4)cc3)n2)n[nH]1` the figure was 0.0468 µM (active).
